Experiment [1] concerns the target chicken Estrogen Receptor (ERa), ESR1 (gene 396099) (UniProt P06212). Kind of experiment: ATG_chERa_XSP2: Attagene TRANS-FACTORIAL Multi-Species (XSP2) HepG2 Assay for chicken Estrogen Receptor (ERa) (AID 2283817).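 Also: actives raise reporter signal above DMSO so AC50 reflects ER activation.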 The procedure, abridged: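 Reporter mRNA induction read by RT-PCR, fluorescent labelling and capillary electrophoresis after 24 h exposure; positive-direction fit against DMSO baseline. HepG2 cells transfected with multiplexed GAL4-UAS units including chicken ERa chimera; medium contained 3 nM 6-alpha-fluorotestosterone plus 1.5 nM norgestrel.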

Experiment [2] relates to zebrafish Estrogen Receptor (ER2a), gene 317734. The experiment is described as follows: ATG_zfER2a_XSP2: Attagene TRANS-FACTORIAL Multi-Species (XSP2) HepG2 Assay for zebrafish Estrogen Receptor (ER2a) (AID 2283818).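 Also: hits raise reporter mRNA so AC50 reflects activation of zebrafish ER2a.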 The procedure, abridged:
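Multiplexed trans-reporter readout: RT-PCR then capillary electrophoresis of reporter transcripts after 24 h compound treatment. Human HepG2 carries transfected zebrafish ER2a-Gal4 chimera; 3 nM 6-alpha-fluorotestosterone plus 1.5 nM norgestrel present. Induction scored against DMSO.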

The subject of experiment [3] is frog Estrogen Receptor (ER), gene 398734. The experiment is described as follows: ATG_frER1_XSP2: Attagene TRANS-FACTORIAL Multi-Species (XSP2) HepG2 Assay for frog Estrogen Receptor (ER) (AID 2283821).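 Also: hits raise reporter mRNA above DMSO baseline so potency means agonist or activator.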 The method in brief:
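HepG2 cells transiently transfected with multiplexed GAL4-UAS reporter units expressing chimeric NR-Gal4 proteins (TRANS format) were dosed for 24 h. Reporter mRNA was quantified by RT-PCR, FAM primer extension, HpaI digestion and capillary electrophoresis; gain of signal relative to DMSO.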

The test system of experiment [4] is zebrafish Estrogen Receptor (ER2b), gene 317733. Kind of experiment: ATG_zfER2b_XSP2: Attagene TRANS-FACTORIAL Multi-Species (XSP2) HepG2 Assay for zebrafish Estrogen Receptor (ER2b) (AID 2283823).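 Also: fitted upward as reporter gain over DMSO so potency reflects activation.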 The method, then:
ATG_XSP2_multi-species_TRANS is a cell-based, multiplexed assay created by modifying the existing Attagene TRANS-FACTORIAL system to include a panel of nuclear receptors from some or all the following species: human (Homo sapiens), mouse (Mus musculus), frog (Xenopus laevis), zebrafish (Danio rerio), chicken (Gallus gallus), and turtle (Chrysemys picta). The ECOTOX-FACTORIAL format uses HepG2, a human liver cell line, with measurements taken at 24 hours after chemical dosing in a 24-well plate. Xsp2 included 3 nM 6-alpha-fluorotestosterone and 1.5 nM norgestrel to stimulate the androgen receptor.ATG_zfER2b_XSP2 is one of 29 assay components measured or calculated from the ATG_XSP2_multi-species_TRANS assay. It is designed to make measurements of mRNA induction, a form of inducible reporter, as detected with fluorescence intensity signals by Reverse transcription polymerase chain reaction (RT-PCR) and Capillary electrophoresis technology.The assay endpoint ATG_zfER2b_XSP2 was analyzed in the positive analysis fitting direction relative to DMSO as the negative control and baseline of activity. Using a type of inducible reporter, measures of mRNA for gain-of-signal activity can be used to understand the reporter gene at the transcription factor-level as they relate to the gene ER. Furthermore, this assay endpoint can be referred to as a primary readout, because this assay has produced multiple assay endpoints where this one serves a reporter gene function. To generalize the intended target to other relatable targets, this assay endpoint is annotated to the nuclear receptor intended target family, where the subfamily is steroidal.
Human liver HepG2 cells are transiently transfected with multiple reporter transcription units (MRTUs) in 6-well plates using FuGene 6 reagent (Roche; 3 ml FuGene/1 mg DNA). The MRTU constructs are regulated by a cis-regulating element (promoter). […] A major difference between the CIS and TRANS system is that in CIS activities of endogenous TFs are measured, whereas the TRANS assay evaluates changes in activities of exogenous, chimeric NR-Gal4 proteins. […] At the end of 24 hour incubation, total RNA was isolated using TriZol reagent (Invitrogen). The isolated RNA is then reverse-transcribed using oligo(dT) primer and Mo-MLV reverse transcriptase (Invitrogen) with DNAse I (Ambion) treatment for 30 min. The one-tenth of the produced cDNA was amplified by PCR using Taq DNA polymerase (Invitrogen) and two reporter sequence-specific primers. The PCR products were fluorescently labeled by primer extension with 6-arboxyfluorescein (6-FAM) 5'-labeled reporter sequence-specific primer (2 min at 95 C, 20 s at 68 C and 10 min at 72 C) and these products were digested with 5U of HpaI (New England Biolabs) for 2h at 37 C. The fragments were purified using Qiaquick PCR columns (Qiagen), analyzed on an ABI 3130xL genetic analyzer (Applied Biosystems) with peak positions identified by using a set of X-rhodamine (ROX)-labeled MapMarker1000 molecular weight standards (BioVentures). The raw capillary electrophoresis data was processed using Attagraph software (Attagene).

Experiment [5] has as its target GAL4 Transcription Factor (Internal Marker), GAL4 (gene 855828) (UniProt P04386). Kind of experiment: ATG_GAL4_XSP2: Attagene TRANS-FACTORIAL Multi-Species (XSP2) HepG2 Assay for GAL4 Transcription Factor (Internal Marker) (AID 2283814).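 Also: GAL4 reporter mRNA background control in MRTU transfected cells not a receptor target.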 The procedure, abridged: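 Background-control readout: gain-of-signal fitted against DMSO. After 24 h exposure of transfected HepG2 (MRTU, GAL4-UAS reporters; 3 nM 6-alpha-fluorotestosterone, 1.5 nM norgestrel present), transcripts quantified by RT-PCR and capillary electrophoresis fluorescence.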

For experiment [6], the system named is turtle Androgen Receptor (AR), gene 101947425. Kind of experiment: ATG_trAR_XSP2: Attagene TRANS-FACTORIAL Multi-Species (XSP2) HepG2 Assay for turtle Androgen Receptor (AR) (AID 2283815).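 As to AC50: reporter mRNA from a Gal4 chimera of turtle AR measured by RT-PCR; potency for gain of reporter signal meaning activation above DMSO baseline.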 The method in brief:
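Reporter transcripts were quantified via RT-PCR and capillary electrophoresis and fitted upward against DMSO. Transiently transfected human HepG2 cells carrying NR-Gal4 chimeras were exposed 24 h, with 3 nM 6-alpha-fluorotestosterone plus 1.5 nM norgestrel added.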

Experiment [7] concerns chicken Androgen Receptor (AR), gene 422165. The experiment is described as follows: ATG_chAR_XSP2: Attagene TRANS-FACTORIAL Multi-Species (XSP2) HepG2 Assay for chicken Androgen Receptor (AR) (AID 2283819).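 Also: hits raise reporter mRNA above DMSO so potency is for activation.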 The procedure, abridged:
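Readout is reporter mRNA induction via RT-PCR/capillary electrophoresis after 24 h chemical exposure, positive direction relative to DMSO. Transiently transfected HepG2 express chimeric chicken AR–GAL4; AR stimulated by 3 nM 6-alpha-fluorotestosterone and 1.5 nM norgestrel.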

For experiment [8], the system named is frog Androgen Receptor (AR), gene 399456. The experiment is described as follows: ATG_frAR_XSP2: Attagene TRANS-FACTORIAL Multi-Species (XSP2) HepG2 Assay for frog Androgen Receptor (AR) (AID 2283824).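 Also: reporter mRNA from GAL4-UAS units driven by Xenopus AR-Gal4 chimera; actives raise reporter signal above DMSO so AC50 reflects agonist-like induction.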 The procedure, abridged:
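Reporter transcript induction, read by RT-PCR with fluorescent capillary electrophoresis, in human liver HepG2 cells carrying an exogenous Xenopus AR-Gal4 fusion and GAL4-driven reporters; chemical exposure 24 hours, activity scored upward against DMSO controls.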

The nature of experiment [9]: ATG_M_19_XSP2: Attagene TRANS-FACTORIAL Multi-Species (XSP2) HepG2 Assay for M32 Transcription Factor (Internal Marker) (AID 2283822). The procedure, abridged: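 Internal background marker in a multi-species nuclear receptor TRANS panel: transfected HepG2 cells exposed 24 h, with 3 nM 6-alpha-fluorotestosterone and 1.5 nM norgestrel present. Readout is RT-PCR of reporter transcripts resolved by capillary electrophoresis, gain-of-signal versus DMSO.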

In experiment [10] the test system is zebrafish Androgen Receptor (AR), gene 100005148. The experiment is described as follows: ATG_zfAR_XSP2: Attagene TRANS-FACTORIAL Multi-Species (XSP2) HepG2 Assay for zebrafish Androgen Receptor (AR) (AID 2283825).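 Also: hits raise reporter mRNA above DMSO so AC50 reflects agonist-type gain.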 The procedure, abridged: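 After 24 h compound exposure in medium with 3 nM 6-alpha-fluorotestosterone plus 1.5 nM norgestrel, HepG2 cells carrying zebrafish AR–GAL4 reporter constructs were assessed for reporter mRNA gain by RT-PCR and capillary electrophoresis.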

Each structure is given as a SMILES string. Values joined by “and” are separate entries in the source; they are usually repeats but may differ in a detail not shown here. Equal entries are not always repeated. Results filed as inconclusive are left out. Some structures have more than one record in an assay (separate samples or runs), and their calls can disagree. Active and inactive are the calls of the source. The calls were made as follows: active = hit-call score of the fitted dose curve at least 0.9, where 1 is the maximum; inconclusive = response in the unintended direction; inactive = score below 0.9.

As usually defined, the AC50 is the midpoint of the concentration-response curve, whichever way the signal moves.

GAL4 Transcription Factor (Internal Marker), GAL4 (gene 855828), sequence (P04386 whole entry, looked up, the tested form may be a part): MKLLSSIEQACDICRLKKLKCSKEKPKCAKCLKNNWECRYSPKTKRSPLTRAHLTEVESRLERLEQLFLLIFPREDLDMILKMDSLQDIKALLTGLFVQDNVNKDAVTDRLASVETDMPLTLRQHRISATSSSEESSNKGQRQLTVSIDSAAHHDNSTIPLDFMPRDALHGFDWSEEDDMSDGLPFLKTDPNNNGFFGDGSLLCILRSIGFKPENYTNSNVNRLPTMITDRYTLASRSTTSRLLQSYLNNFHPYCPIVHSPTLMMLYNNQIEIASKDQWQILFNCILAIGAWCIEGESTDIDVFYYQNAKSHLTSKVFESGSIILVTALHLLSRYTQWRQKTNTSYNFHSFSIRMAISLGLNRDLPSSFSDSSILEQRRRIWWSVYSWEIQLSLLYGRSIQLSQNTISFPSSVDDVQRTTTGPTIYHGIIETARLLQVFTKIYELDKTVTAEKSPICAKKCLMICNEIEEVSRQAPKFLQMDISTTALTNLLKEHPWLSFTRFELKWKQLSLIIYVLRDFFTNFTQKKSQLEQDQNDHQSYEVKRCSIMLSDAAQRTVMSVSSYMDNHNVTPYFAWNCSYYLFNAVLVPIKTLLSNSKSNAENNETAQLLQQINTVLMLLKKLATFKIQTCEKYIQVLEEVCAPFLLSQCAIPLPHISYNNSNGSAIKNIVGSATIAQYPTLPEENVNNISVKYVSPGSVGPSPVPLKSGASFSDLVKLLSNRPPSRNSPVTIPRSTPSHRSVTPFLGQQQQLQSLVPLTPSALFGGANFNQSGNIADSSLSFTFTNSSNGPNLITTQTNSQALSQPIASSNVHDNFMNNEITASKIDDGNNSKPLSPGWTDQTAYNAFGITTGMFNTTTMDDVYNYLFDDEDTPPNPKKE
chicken Estrogen Receptor (ERa), ESR1 (gene 396099), sequence (P06212 whole entry, looked up, the tested form may be a part): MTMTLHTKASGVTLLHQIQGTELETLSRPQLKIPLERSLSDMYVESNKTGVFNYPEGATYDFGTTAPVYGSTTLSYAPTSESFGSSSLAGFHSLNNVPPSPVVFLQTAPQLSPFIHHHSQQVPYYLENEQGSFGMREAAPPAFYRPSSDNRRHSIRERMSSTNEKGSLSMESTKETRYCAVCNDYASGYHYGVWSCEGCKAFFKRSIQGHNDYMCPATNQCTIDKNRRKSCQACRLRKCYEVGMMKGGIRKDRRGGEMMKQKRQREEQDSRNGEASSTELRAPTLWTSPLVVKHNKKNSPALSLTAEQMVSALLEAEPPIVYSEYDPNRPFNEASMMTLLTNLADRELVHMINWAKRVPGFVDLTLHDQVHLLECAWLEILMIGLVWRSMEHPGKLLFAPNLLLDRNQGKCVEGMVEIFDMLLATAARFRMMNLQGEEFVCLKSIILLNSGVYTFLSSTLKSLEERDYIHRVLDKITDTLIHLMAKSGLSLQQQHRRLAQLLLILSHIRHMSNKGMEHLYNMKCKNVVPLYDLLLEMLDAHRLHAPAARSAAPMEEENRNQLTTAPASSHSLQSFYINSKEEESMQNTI

In the case of `Clc1ccc(C(c2ccccc2Cl)C(Cl)Cl)cc1` (centres undefined), the AC50 in [1] was 3.1 µM (active) and 7.58 µM (active); in experiment [2], 2.3 µM (active) and 2.61 µM (active); in experiment [3], 2.74 µM (active) and 4.46 µM (active); in [4], 2.37 µM (active) and 1.97 µM (active).

In the case of `Cc1cc(=O)oc2cc(N(C)C)ccc12`, the outcome in experiment [5], in experiment [1] and in [2] was inactive. In addition, the AC50 in experiment [1] is 31.4 µM (active); in experiment [2], 100 µM (active); in [3] it was 19.2 µM (active) and 27.6 µM (active); in experiment [4], 77.1 µM (active) and 100 µM (active).

As to `OCc1cccc(Oc2ccccc2)c1`, in experiment [5], the call was inactive. In addition, the AC50 in [1] is 16 µM (active) and 6.22 µM (active); in experiment [2], 23.5 µM (active) and 14.7 µM (active); in [3], 27 µM (active) and 27.1 µM (active); in experiment [4] it was 46.5 µM (active) and 12.4 µM (active).

With `O=c1c(O)c(-c2ccc(O)cc2)oc2cc(O)cc(O)c12`, the AC50 in experiment [6] was 3.01 µM (active) and 1.32 µM (active); in [1], 3 µM (active) and 1.53 µM (active); in experiment [2], 1.61 µM (active) and 981 nM (active); in experiment [7] it was 3.26 µM (active) and 1.35 µM (active); in experiment [3], 2.48 µM (active) and 1.49 µM (active); in [4] it was 2.83 µM (active) and 1.85 µM (active). Also, the AC50 in experiment [8] is 2.89 µM (active) and 1.82 µM (active).

As to `CCCCC(CC)COC(=O)c1ccc(O)cc1` (centres undefined), the molecule was called inactive in [5], in [9] and in [10]. Besides, the AC50 in experiment [6] was 53.2 µM (active); in [1], 6.15 µM (active); in [2] it was 33.4 µM (active); in experiment [7], 51.9 µM (active); in experiment [3], 49.9 µM (active); in [4], 16.3 µM (active).

In the case of `Oc1ccc2cc(SSc3ccc4cc(O)ccc4c3)ccc2c1`, the result in experiment [6], in experiment [7] and in experiment [3] was inactive. The AC50 was 2.29 µM (active) and 634 nM (active) in [1]; 0.822 µM (active) in experiment [2]; 40.7 µM (active) in [7]; 2.56 µM (active) and 2.52 µM (active) in experiment [4]; 26.3 µM (active) in experiment [8].

On to `BrCc1cccc(Oc2ccccc2)c1`, for which the AC50 was 27.5 µM (active) and 21.5 µM (active) in experiment [1]; 19.2 µM (active) and 11.9 µM (active) in [2]; 7.78 µM (active) and 26.9 µM (active) in experiment [3]; 34.9 µM (active) and 12.4 µM (active) in experiment [4].

These data come from PubChem BioAssay (EPA / NIEHS).
